Data reported in PubChem BioAssay AID1159580 (chemical genetic matrix, 2015).
Where “and” joins values, the source holds several entries; their conditions need not be identical. Equal entries are not always repeated. Out of some 5,500 compounds screened, about 2,000 (36%) were called active. Inconclusive results (about 18%) are left out. Rule as the data show it: active = normalized growth mostly below about 0.91 (no sharp cut-off); inconclusive = no clear call, values can overlap the other calls; inactive = mostly above about 0.92. This is one part of the list.

Assay: chemical genetic growth profiling, strain panel (AID 1159580);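 also: tested at 20 µM; growth read once vehicle control cultures reached saturation at 30 °C; 1 = growth at the plate median or of vehicle wells; lower values mean less growth of the strain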
Settings: S. cerevisiae deletion strains, growth OD

Measured: normalized growth

C=C1C2CC[C@@]3(C)[C@H](c4ccoc4)OC(=O)C[C@]13O[C@H]1CC(O)C(C)(C)C(CC(=O)OC)[C@@]21C (stereo not given in full)
inactive: locus YAL021C, strain ccr4, stronger effect = lower value 0.962 | locus YAL026C, strain drs2, stronger effect = lower value 0.934 | locus YAL030W, strain snc1, stronger effect = lower value 0.949 | locus YBL061C, strain skt5, stronger effect = lower value 0.984 | locus YBR009C, strain hhf1, stronger effect = lower value 0.972 | locus YBR021W, strain FUR4, stronger effect = lower value 0.991 | locus YBR023C, strain chs3, stronger effect = lower value 0.981 | locus YBR171W, strain sec66, stronger effect = lower value 0.98 | locus YBR229C, strain ROT2, stronger effect = lower value 0.995 | locus YBR231C, strain swc5, stronger effect = lower value 0.974 | locus YBR279W, strain paf1, stronger effect = lower value 0.978 | locus YCL011C, strain gbp2, stronger effect = lower value 0.984 | locus YCL016C, strain dcc1, stronger effect = lower value 0.983 | locus YCL029C, strain bik1, stronger effect = lower value 1.01 | locus YCL061C, strain MRC1, stronger effect = lower value 0.989 | locus YCL069W, strain vba3, stronger effect = lower value 0.979 | locus YCR088W, strain abp1, stronger effect = lower value 0.977 | locus YDL005C, strain med2, stronger effect = lower value 0.952 | locus YDL035C, strain GPR1, stronger effect = lower value 0.999 | locus YDL040C, strain nat1, stronger effect = lower value 0.982 | locus YDL074C, strain BRE1, stronger effect = lower value 0.999 | locus YDL101C, strain DUN1, stronger effect = lower value 0.999 | locus YDL185W, strain tfp1, stronger effect = lower value 1.02 | locus YDL192W, strain arf1, stronger effect = lower value 1.01 | locus YDR001C, strain nth1, stronger effect = lower value 0.962 | locus YDR069C, strain doa4, stronger effect = lower value 0.957 | locus YDR101C, strain arx1, stronger effect = lower value 1.01 | locus YDR137W, strain rgp1, stronger effect = lower value 0.938 | locus YDR150W, strain NUM1, stronger effect = lower value 0.98 | locus YDR159W, strain sac3, stronger effect = lower value 0.936 | locus YDR162C, strain NBP2, stronger effect = lower value 1.01 | locus YDR195W, strain ref2 0.937 | locus YDR297W, strain sur2, stronger effect = lower value 0.965 | locus YDR318W, strain mcm21, stronger effect = lower value 1.02 | locus YDR334W, strain swr1, stronger effect = lower value 0.966 | locus YDR335W, strain msn5, stronger effect = lower value 0.967 | locus YDR388W, stronger effect = lower value 1 | locus YDR392W, strain spt3, stronger effect = lower value 0.97 | locus YDR502C, strain sam2, stronger effect = lower value 1 | locus YEL003W, strain gim4, stronger effect = lower value 0.975 | locus YEL037C, strain rad23, stronger effect = lower value 0.976 | locus YEL061C, strain CIN8 (second series), stronger effect = lower value 0.966 | locus YEL061C, strain CIN8, stronger effect = lower value 1.05 | locus YER015W, strain faa2, stronger effect = lower value 0.985 | locus YER016W, strain bim1, stronger effect = lower value 0.967 | locus YER110C, stronger effect = lower value 1.02 | locus YER111C, strain swi4, stronger effect = lower value 0.988 | locus YER155C, strain BEM2 (second series), stronger effect = lower value 0.955 | locus YER155C, strain BEM2, stronger effect = lower value 1 | locus YER167W, strain BCK2, stronger effect = lower value 1 | locus YFR010W, strain ubp6, stronger effect = lower value 0.965 | locus YGL078C, strain dbp3, stronger effect = lower value 1.02 | locus YGL086W, strain mad1, stronger effect = lower value 1.02 | locus YGL167C, strain pmr1, stronger effect = lower value 0.963 | locus YGL173C, strain kem1, stronger effect = lower value 0.961 | locus YGL227W, strain vid30, stronger effect = lower value 0.986 | locus YGL240W, strain doc1, stronger effect = lower value 0.97 | locus YGL248W, strain PDE1, stronger effect = lower value 1.01 | locus YGL253W, strain hxk2, stronger effect = lower value 0.972 | locus YGR135W, strain pre9, stronger effect = lower value 1.01 | locus YGR252W, strain gcn5, stronger effect = lower value 1.02 | locus YHR013C, strain ard1, stronger effect = lower value 0.939 | locus YHR027C, strain rpn1, stronger effect = lower value 0.967 | locus YHR030C, strain SLT2, stronger effect = lower value 1.01 and 0.963 | locus YHR079C, strain IRE1 (second series), stronger effect = lower value 1.01 | locus YHR079C, strain IRE1, stronger effect = lower value 0.973 | locus YHR094C, strain hxt1, stronger effect = lower value 1.01 | locus YHR129C, strain ARP1, stronger effect = lower value 1 | locus YHR142W, strain chs7, stronger effect = lower value 0.986 | locus YHR200W, strain rpn10, stronger effect = lower value 0.993 | locus YIL066C, strain RNR3, stronger effect = lower value 0.997 | locus YIL073C, strain SPO22, stronger effect = lower value 1.06 | locus YIL125W, strain kgd1, stronger effect = lower value 1.01 | locus YIR030C, strain dcg1, stronger effect = lower value 1.01 | locus YJL092W, strain hpr5, stronger effect = lower value 0.975 | locus YJL095W, strain BCK1 (second series), stronger effect = lower value 0.956 | locus YJL095W, strain BCK1, stronger effect = lower value 1.01 and 0.974 | locus YJL115W, strain asf1, stronger effect = lower value 0.937 | locus YJL129C, strain trk1, stronger effect = lower value 0.963 | locus YJL134W, strain LCB3, stronger effect = lower value 1.01 | locus YJL154C, strain vps35, stronger effect = lower value 0.973 | locus YJL164C, strain tpk1, stronger effect = lower value 0.972 | locus YJL166W, strain qcr8, stronger effect = lower value 0.97 | locus YJL168C, strain set2, stronger effect = lower value 1.01 | locus YJL187C, strain SWE1 (second series), stronger effect = lower value 1
